According to PubChem BioAssay (Tox21):
Values joined by “and” are separate entries in the source; they are usually repeats but may differ in a detail not shown here. Equal values may be shown once. Records with an inconclusive call do not appear. Where a call stands in place of a potency, no number is given. Some structures have more than one record in an assay (separate samples or runs), and their calls can disagree. Active and inactive are the calls of the source. Unless noted, calls follow the shape of the dose curve; as a rule, active = well fitted curve in the direction sought with a large enough effect in the repeat runs; inconclusive = weak or mixed curves; inactive = no such curve, though single readings can be large; an effect the other way counts as inactive or inconclusive.

What was measured:
[1] = qHTS assay for small molecule agonists of the p53 signaling pathway (AID 651631; calls by dose curve; also: nearly all actives have a fitted effect of over 15% in size; also: potency is read from the fitted curve at half-maximal effect)
Outline: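 HCT-116 cells carrying a beta-lactamase reporter under p53 response elements were dosed with compound for 16 h at 37 °C. LiveBLAzer B/G FRET substrate was then added for 2 h at room temperature, and fluorescence intensity was read to detect pathway agonism.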

[2] = qHTS assay for small molecules that induce genotoxicity in human embryonic kidney cells expressing luciferase-tagged ATAD5 (AID 651632); also: nearly all actives have a fitted effect of over 15% in size; also: potency is read from the fitted curve at half-maximal effect
Outline: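 HEK293T cells carrying luciferase-tagged ATAD5 were given compound or DMSO vehicle and incubated 16 hr at 37C, 5% CO2. Luciferase activity was read after 30 min at room temperature with Amplite; a rise signals genotoxic stress.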

[3] = qHTS assay for small molecule agonists of the p53 signaling pathway - cell viability (AID 651633; calls by dose curve; also: nearly all actives have a fitted effect of over 30% in size; also: potency is read from the fitted curve at half-maximal effect)
Outline: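 p53RE-bla cells, seeded at 4,000 per well and rested 5 h at 37 C/5% CO2, received compounds in DMSO for 16 h at 37 C. CellTiter-Glo was then added, and luminescence was read after 30 min at room temperature to gauge cytotoxicity.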

[4] = qHTS assay for small molecules that induce genotoxicity in human embryonic kidney cells expressing luciferase-tagged ATAD5 - cell viability (AID 651634; calls by dose curve; also: nearly all actives have a fitted effect of over 25% in size; also: potency is read from the fitted curve at half-maximal effect)
Outline: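 HEK293T cells carrying luciferase-tagged ATAD5, 2,000 cells/well, exposed to compound for 15.5 hr at 37C. Viability read as live-cell protease activity by CellTiter-Fluor fluorescence after 30 min at 37C.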

[5] = qHTS assay to test for compound auto fluorescence at 590 nm (red) in HepG2 cells (AID 720674)
Outline: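 Rose Bengal sodium served as the red fluorophore standard. HepG2 monolayers (overnight attachment, MEM with 10% FBS) were exposed to test compounds for 1 hr at 37 C and read at Ex 540/Em 590 nm.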

[6] = qHTS assay to test for compound auto fluorescence at 535 nm (green) in HepG2 cells (AID 720675)
[7] = qHTS assay to test for compound auto fluorescence at 460 nm (blue) in HEK293 cells (AID 720678)
Outline: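 HEK293 cells (2,000/well, medium with 10% dialyzed FBS) attached 4-5 hr, then exposed to compound overnight at 37C, 5% CO2. Blue fluorescence read at 405/460 nm, with triamterene as reference fluorophore.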

[8] = qHTS assay to test for compound auto fluorescence at 590 nm (red) in HEK293 cells (AID 720679)
Outline: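 HEK293 cells (2,000/well, 10% dialyzed FBS) attached 4-5 hr, then dosed with compound or DMSO and incubated overnight at 37C, 5% CO2. Red fluorescence read at 540/590 nm, Rose Bengal sodium as reference fluorophore.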

[9] = qHTS assay for small molecule disruptors of the mitochondrial membrane potential - cell viability (AID 720634; calls by dose curve; also: nearly all actives have a fitted effect of over 20% in size; also: potency is read from the fitted curve at half-maximal effect)
Outline: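 HepG2 cells, 2,000 per well, attached overnight, then treated 1 hr at 37 C, 5% CO2. Viability read as ATP by CellTiter-Glo luminescence after 30 min at room temperature. Read in the same wells as the m-MPI membrane-potential dye assay.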

[10] = qHTS assay for small molecule disruptors of the mitochondrial membrane potential (AID 720635); also: potency is read from the fitted curve at half-maximal effect
Outline: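 HepG2 cells (2,000/well) attached overnight at 37C, then took compound for 1 hr at 37C, 5% CO2. Mito-MPS dye was added for 30 min; fluorescence was read at 490/535 nm (monomers) and 540/590 nm (aggregates).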

Structure (SMILES)	Potency [1]	Potency [2]	Potency [3]	Potency [4]	fluorescence, relative to Rose Bengal [5]	fluorescence, % of fluorescein control [6]	fluorescence, % of triamterene [7]	fluorescence, % of fluorescent control [8]	Potency [9]	outcome [5]	outcome [6]	outcome [8]	Potency [10]	Potency [7]
O=c1oc2ccccc2c(O)c1Cc1c(O)c2ccccc2oc1=O	0.639 µM (active)	inactive	0.507 µM (active)	inactive	-0.349% [at 18.6 µM] (inactive)	0.0236% [at 18.6 µM] (inactive)	0.108% [at 18.6 µM] (inactive)	-0.0848% [at 18.6 µM] (inactive)	–	–	–	–	–	–
FC(Cl)(Cl)Cl	inactive	inactive	inactive	inactive	–	–	–	–	inactive	inactive	inactive	inactive	–	–
CC(C)(C)OO	inactive	inactive	inactive	inactive	–	–	–	–	inactive	inactive	inactive	inactive	inactive	inactive
CC(=O)O[C@H]1CC[C@@]2(C)C(=CC[C@@H]3[C@@H]2CC[C@]2(C)C(=O)CC[C@@H]32)C1	inactive	inactive	inactive	inactive	–	–	–	–	inactive	inactive	inactive	inactive	inactive and 54.5 µM (active)	inactive
Cc1ccc(OP(=O)(Oc2ccccc2)Oc2ccccc2)cc1	inactive	inactive	inactive	inactive	–	–	–	–	–	inactive	inactive	inactive	0.983 µM (active)	–
Cn1cc(C2=C(c3cn(C4CCN(Cc5ccccn5)CC4)c4ccccc34)C(=O)NC2=O)c2ccccc21	7.5 µM (active)	inactive	inactive	–	–	–	–	–	inactive	inactive	–	inactive	inactive	inactive
CNC(C)Cc1ccc2c(c1)OCO2 (stereo not given)	inactive	inactive	inactive	inactive	–	–	–	–	inactive	inactive	–	inactive	inactive	inactive
CC(=O)/C=C/c1ccc2c(c1)OCO2	30.8 µM (active)	inactive	inactive	inactive	–	–	–	–	inactive	inactive	inactive	inactive	inactive	inactive
CCOC(=O)OC1=C(c2cc(C)ccc2C)C(=O)NC12CCC(OC)CC2 (stereo not given)	68.5 µM (active)	inactive	inactive	inactive	–	–	–	–	10.9 µM (active)	inactive	inactive	inactive	21.7 µM (active)	inactive
CCCN(CC)CC1COC2(CCC(C(C)(C)C)CC2)O1 (stereo not given)	inactive	inactive	inactive	–	–	–	–	–	inactive	inactive	inactive	inactive	–	inactive
COc1ccc(/C(=C/C(=O)N2CCOCC2)c2ccc(Cl)cc2)cc1OC	inactive	inactive	inactive	inactive	–	–	–	–	inactive	inactive	inactive	inactive	–	inactive
O=C1NCN(c2ccccc2)C12CCN(CC1COc3ccccc3O1)CC2 (stereo not given)	inactive	inactive	inactive	inactive	–	–	–	–	inactive	inactive	inactive	inactive	inactive	inactive
CCN(CC)c1c([N+](=O)[O-])cc(C(F)(F)F)c(N)c1[N+](=O)[O-]	inactive	inactive	inactive	inactive	–	–	–	–	–	inactive	inactive	inactive	24.3 µM (active)	inactive
CCN	inactive	inactive	inactive	inactive	–	–	–	–	inactive	inactive	inactive	inactive	inactive	inactive
Cc1cc(C(C)(C)c2cc(C)c(O)c(C)c2)cc(C)c1O	29.6 µM (active)	inactive	59.1 µM (active)	–	–	–	–	–	29.6 µM (active)	inactive	inactive	inactive	18.7 µM (active)	inactive
[CH3][Hg][Cl]	30.5 µM (active)	4.84 µM (active)	24.3 µM (active)	27.2 µM (active)	–	–	–	–	27.2 µM (active)	inactive	inactive	inactive	19.3 µM (active)	inactive
CCCN(CCC)CCc1c[nH]c2ccccc12	inactive	inactive	inactive	–	–	–	–	–	inactive	inactive	inactive	inactive	–	–
NNC(=O)c1ccccc1	inactive	inactive	inactive	inactive	–	–	–	–	inactive	inactive	inactive	inactive	–	–
CCCCCCCCCCCCCN1CC(C)OC(C)C1 (stereo not given)	inactive	inactive	inactive	inactive	–	–	–	–	inactive	inactive	inactive	inactive	–	inactive
ClC(Cl)=C(Cl)Cl	inactive	inactive	inactive	inactive	–	–	–	–	inactive	inactive	inactive	inactive	–	inactive
Oc1ccc(C(c2ccc(O)cc2)(C(F)(F)F)C(F)(F)F)cc1	60.8 µM (active) and 54.5 µM (active)	inactive	68.2 µM (active) and 43.3 µM (active)	inactive	–	–	–	–	inactive	inactive	inactive	inactive	2.72 µM (active) and 4.86 µM (active)	inactive
O=C(CCl)C(Cl)Cl	13.8 µM (active)	inactive	inactive	55 µM (active)	–	–	–	–	49 µM (active)	inactive	inactive	inactive	61.7 µM (active)	–

Structure (SMILES)	Potency [1]	Potency [2]	Potency [3]	Potency [4]	fluorescence, relative to Rose Bengal [5]	fluorescence, % of fluorescein control [6]	fluorescence, % of triamterene [7]	fluorescence, % of fluorescent control [8]	Potency [9]	outcome [5]	outcome [6]	outcome [8]	Potency [10]	Potency [7]
CN(C)[C@@H]1C(=O)C(C(N)=O)=C(O)[C@@]2(O)C(=O)C3=C(O)c4c(O)ccc(Cl)c4[C@@](C)(O)[C@H]3C[C@@H]12	inactive	inactive	inactive	inactive	–	–	–	–	inactive	inactive	–	inactive	inactive	inactive
FC(F)(F)c1cccc(C2=CCN(CCc3ccc4ccccc4c3)CC2)c1	inactive	inactive	inactive	inactive	–	–	–	–	inactive	inactive	inactive	inactive	–	inactive
Cc1cc(C)cc(OP(=O)(Oc2cc(C)cc(C)c2)Oc2cc(C)cc(C)c2)c1	inactive	inactive	inactive	inactive	–	–	–	–	–	inactive	inactive	inactive	49.3 µM (active)	inactive
Nc1ccccc1C(=O)Oc1ccc2ccccc2c1	inactive	5.45 µM (active)	inactive	inactive	–	–	–	–	–	inactive	–	inactive	61.1 µM (active)	inactive
CCCCCCCCCCCCCCCC[n+]1ccccc1	26.6 µM (active) and 71.7 µM (active)	inactive	67.6 µM (active) [middle of 4 runs]	63.9 µM (active) and 48.6 µM (active)	–	–	–	–	63.9 µM (active) and 60.3 µM (active)	inactive	inactive	inactive	24.3 µM (active) [middle of 4 runs]	inactive
CC(C)[C@H](C(=O)O[C@H](C#N)c1cccc(Oc2ccccc2)c1)c1ccc(Cl)cc1	inactive	inactive	inactive	inactive	–	–	–	–	–	inactive	inactive	inactive	30.6 µM (active)	inactive
CC(c1ccc(O)cc1)c1ccc(O)cc1	inactive	inactive	inactive	inactive	–	–	–	–	inactive	inactive	inactive	inactive	25.6 µM (active)	–
COc1cc(N)c(Cl)cc1C(=O)NC1CN2CCC1CC2 (stereo not given)	inactive	inactive	inactive	–	–	–	–	–	inactive	inactive	inactive	inactive	inactive	inactive
CN(C)CCc1c[nH]c2cccc(O)c12	inactive	inactive	inactive	inactive	–	–	–	–	inactive	inactive	inactive	inactive	inactive	inactive
C[C@]12CC[C@@H]3c4ccc(OC(=O)N(CCCl)CCCl)cc4CC[C@H]3[C@@H]1CC[C@@H]2O	21.1 µM (active)	inactive	inactive	inactive	–	–	–	–	inactive	inactive	inactive	inactive	inactive	–
O=CC(Br)(Br)Br	13.6 µM (active)	9.66 µM (active)	inactive	30.5 µM (active)	–	–	–	–	–	inactive	inactive	inactive	30.5 µM (active)	inactive
CCOC(=O)C1(c2ccccc2)CCN(CCC(C#N)(c2ccccc2)c2ccccc2)CC1	3.76 µM (active) and 26.6 µM (active)	inactive	1.88 µM (active) and 9.44 µM (active)	inactive	–	–	–	–	–	inactive	inactive	inactive	13.3 µM (active) and 26.6 µM (active)	–
CC(=O)OC1(c2ccccc2)CCN(CCc2ccccc2)CC1	inactive	inactive	inactive	inactive	–	–	–	–	inactive	inactive	inactive	inactive	–	inactive
COC(=O)N(C(=O)N1CO[C@@]2(C(=O)OC)Cc3cc(Cl)ccc3C2=N1)c1ccc(OC(F)(F)F)cc1	46.9 µM (active)	inactive	inactive	–	–	–	–	–	3.32 µM (active)	inactive	inactive	inactive	13.2 µM (active)	inactive
CN(C)CCc1c[nH]c2ccc(O)cc12	inactive	inactive	inactive	inactive	–	–	–	–	inactive	inactive	inactive	inactive	inactive	inactive
BrCBr	inactive	–	inactive	–	–	–	–	–	inactive	inactive	–	inactive	inactive	inactive
Clc1ccc(-c2ccc(Cl)c(Cl)c2Cl)c(Cl)c1Cl	58.2 µM (active)	–	65.3 µM (active)	inactive	–	–	–	–	–	inactive	inactive	inactive	–	inactive
CC(C)OS(C)(=O)=O	inactive	–	inactive	inactive	–	–	–	–	inactive	inactive	–	inactive	–	inactive
CCN(CC)C(=S)[S-].CCN(CC)C(=S)[S-].[Zn+2]	–	5.4 µM (active)	4.29 µM (active)	15.2 µM (active)	–	–	–	–	inactive	inactive	inactive	inactive	3.41 µM (active)	inactive
N#CSCSC#N	5.57 µM (active) and 10.8 µM (active)	19.8 µM (active) and 30.3 µM (active)	62.5 µM (active) and 60.5 µM (active)	–	–	–	–	–	–	inactive	–	inactive	62.5 µM (active) and 48.1 µM (active)	inactive
CCC[CH2][Sn]([CH2]CCC)([CH2]CCC)[O]C(=O)c1ccccc1	–	inactive	0.611 µM (active)	1.22 µM (active)	–	–	–	–	2.17 µM (active)	inactive	inactive	inactive	0.077 µM (active)	inactive
